# PABP1 MLLE inh: inhibitors of PABP1 MLLE–PAM2 peptide binding, primary screen, biochemical, fluorescence polarization, FITC-PAM2, GST-MLLE; inhibition, % at 20 µM; 0.36% of 360,000 active; in the data active = inhibition above about 35%, passing the limit was not always enough
# eIF4H inh: human eIF4H binding inhibitors, primary screen, translation initiation inhibitor project, biochemical, uHTS, fluorescence polarization. eIF4H fluorescence polarization binding assay. Eukaryotic translation initiation factor 4H (Homo sapiens), Q15056. AID 2012, 2009. inhibition, % at 35 µM. 0.94% of 290,000 active;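 note: calls also rest on retests at 20 µM and on dose response follow-up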
# PABP polyA inh: PABP poly(A) RNA binding inhibitors, primary screen, biochemical, fluorescence polarization, uHTS; Polyadenylate-binding protein 1 (Homo sapiens), P11940; calls only at 35 µM; 1% of 290,000 active;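 note: calls also rest on retests at 20 µM and on dose response follow-up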
# eIF4E-4G inh: eIF4E–eIF4G protein interaction inhibitors, primary screen, biochemical, uHTS, TR-FRET, eIF4GI fragment; Eukaryotic translation initiation factor 4E (Mus musculus) + Eukaryotic translation …; AID 782, 2007; inhibition, % at 21.7 µM; 0.37% of 220,000 active; TR-FRET eIF4E-eIF4GI(517-606) binding, 2 h;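 active = inhibition above about 30%, limit read from the data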
# A number is an active result; – = inactive; ? = inconclusive; · = no result shown; + = active, no number. The list is not random: actives were taken first. Their share in the collection is about 1.5%. Unless noted, the rule behind the calls is not given here.
SMILES,PABP1 MLLE inh,eIF4H inh,PABP polyA inh,eIF4E-4G inh
Cc1c2cnn(CC(=O)Nc3c(F)c(F)cc(F)c3F)c(=O)c2c(C)n1Cc1ccccc1F,–,94.9,+,31.8
CSc1c(C#N)c(N)nc2sc(C(=O)c3ccccc3)c(N)c12,–,84.9,+,–
O=C(O)CCNc1ccc(NCCC(=O)O)c2c1C(=O)c1ccccc1C2=O,–,?,?,·
CC1CCN(CC(=O)Nc2sc3c(c2C#N)CCC3)CC1,–,49.9,–,–
O=C(CCN1C(=O)/C(=C/c2ccccc2F)SC1=S)NCCCN1CCOCC1,–,–,–,·
Brc1ccc(C2Nc3cccc4cccc(c34)N2)o1,–,99,+,–
COc1ccc(NC(=O)c2cc(C3CCCCN3C(=O)c3ccccc3)on2)c(C)c1 (configuration not stated),–,·,·,·
CC(O)c1n(C)c(Cl)c[n+]1C (configuration not stated),–,–,+,–
COc1cc(C(CCN2CCCCC2)c2c(OC)cc(OC)c3c(-c4ccccc4)cc(=O)oc23)cc(OC)c1OC (configuration not stated),–,–,–,–
CCOC(=O)Cc1cc(=O)n(-c2nc3ccccc3s2)[nH]1,–,70,+,–
COc1cc(OC)cc(C(=O)OCC(=O)Nc2nnc(-c3ccccc3)o2)c1,–,·,·,·
O=C1/C(=C\c2ccc(O)c(O)c2)C(c2ccccc2)=NN1c1ccccc1,–,–,+,–
CC(C)c1ccc(S(=O)(=O)Nc2ccc(-n3cnnn3)cc2)cc1,–,·,·,·
CC(=O)O/N=C/c1c(C)c(C=O)n2ccccc12,–,–,+,–
CN(Cc1cccnc1)Cc1c(C(=O)N2CCc3ccccc3C2)nc2ccc(Cl)cn12,–,–,+,–
O=C1NC(=S)CN1c1ccccc1,57,–,–,–
CCC(=O)N(C)C[C@H]1Oc2cc(-c3cccnc3)ccc2S(=O)(=O)N([C@H](C)CO)C[C@H]1C,–,·,·,·
CCN1C(=O)/C(=C2\C=Cc3ccccc3N2CC)SC1=S,–,–,–,–
Cc1cc(C(=O)CN2C(=O)c3ccccc3C2=O)c(C)n1Cc1cccs1,–,–,–,–
CCNC(=O)N(C)c1c(CC)nc2ccc(C(=O)N3CCN(C(C)=O)CC3)cn12,–,·,·,·
CCOC(=O)c1c(/N=C/c2ccc(O)cc2O)sc2c1CCC2,·,65,+,–
c1ccc(C2Nc3cccc4cccc(c34)N2)cc1,–,86,+,·
COc1ccccc1N(C(C)=O)C1=C(Cl)C(=O)c2ccccc2C1=O,39,·,·,·
S=C(c1ccc(-c2ccccc2Cl)o1)N1CCOCC1,40.5,–,–,–
COC(=O)C(Cc1ccc(O)cc1)NC(=O)NC12CC3CC(CC(C3)C1)C2 (configuration not stated),–,–,–,·
SMILES,PABP1 MLLE inh,eIF4H inh,PABP polyA inh,eIF4E-4G inh
Cc1nc2ccc(C(=O)N3CCC(O)(Cc4ccccc4)CC3)cn2c1N(C)C(=O)CCc1ccccc1,–,·,·,·
COc1cc(C(=O)NCC(C)C)cc(OC)c1OC,–,–,–,–
Cc1cc(C)nc(N/N=C/c2ccccc2OCc2ccc([N+](=O)[O-])cc2)n1,–,–,–,–
O=C(/C=C/c1ccc(O)c(O)c1)O[C@H](Cc1ccc(O)c(O)c1)C(=O)O,·,98.2,+,–
O=C(Nc1nc(-c2ccco2)c(-c2ccco2)s1)C1CC(=O)N(c2ccc3c(c2)OCCO3)C1 (configuration not stated),–,84,+,–
O=[N+]([O-])c1c(NCCCO)cc(SCc2ccco2)c2nonc12,41,?,–,–
COc1ccc(C(=O)CC(Sc2ccccc2N)c2ccc(OC)cc2)cc1 (configuration not stated),–,·,·,·
N#CCCN(Cc1cccnc1)C(=S)NCc1ccco1,–,–,–,–
Cc1[nH]n(-c2ccccc2)c(=O)c1C(c1ccc(C(=O)O)cc1)c1c(C)[nH]n(-c2ccccc2)c1=O,45.3,–,–,–
NS(=O)(=O)c1cc(C(=O)NC2CCSc3ccccc32)ccc1Cl (configuration not stated),–,106.0,+,·
COc1ccc(C(O)c2nc(-c3ccccc3C)cs2)cc1 (configuration not stated),–,·,·,·
O=C(c1ccc(F)cc1)[C@@H]1[C@@H](C(=O)c2ccccc2)[C@@]2(C(=O)Nc3ccccc32)[C@H]2c3ccccc3C=CN12,·,51.1,–,–
CCc1nc2c(OCc3ccc(C(=O)N(C)C)cc3)cccn2c1N(C)C(=O)Nc1ccccc1OC,–,·,·,·
CCCC(=O)Nc1sc2c(c1C#N)CCCC2,–,–,–,–
O=C1NC(=O)C(c2ccccc2)(c2ccccc2)N1S(=O)(=O)c1ccccc1,–,·,·,·
O=C(Nc1ccccc1N1CCOCC1)[C@@H]1O[C@H](CO)[C@H](O)[C@H](O)[C@H]1O,–,·,·,·
NC(=O)C1=C[C@H](c2ccc(C(F)(F)F)cc2)C[C@H](OCc2ccc(CO)cc2)O1,–,?,+,–
CCCC(=O)N1CCC1(C)C(=O)NS(=O)(=O)c1cccc(F)c1 (configuration not stated),–,·,·,·
CN1CCN(C2=CC(=O)OC23CCCCC3)CC1,–,–,–,84.1
CC(C)C(C(=O)O)N1C(=O)/C(=C/C=C/c2ccco2)SC1=S (configuration not stated),–,90.9,+,45.8
CCCCC1=CC2=C(c3ccco3)C(=O)C(C)(OC(=O)c3ccc(OC)cc3)C(=O)C2=CN1CCOC (configuration not stated),–,?,?,–
Cc1cccc(C)c1C(O)c1ncc(-c2ccccc2C(F)(F)F)[nH]1 (configuration not stated),–,·,·,·
CCOC(=O)c1c(CSc2ccccc2)n(C)c2cc(Br)c(O)c(CN(C)C)c12,–,–,–,–
NC(=O)N=Nc1c(O)[nH]c2c(Br)cc(Br)cc12,·,–,–,–
Cc1nnc(SCC(=O)N2CCc3ccccc32)s1,–,–,–,–
